Measurements as given in PubChem BioAssay AID862 (The Scripps Research Institute Molecular Screening Center, 2007).
About 1,700 (0.89%) of roughly 190,000 compounds were called active.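 The calls were made as follows: active = inhibition above the mean inhibition across all screened compounds plus 3 SD (cut at about 44% in these data); inactive = the rest.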 Many of the other results were omitted from the sample, so actives are more common in it than they were.

test: blockers of STAT3 transcriptional signaling – U3A cells, luciferase, luminescence, MLSCN library, primary screen (AID 862); details: IL-6 STAT3-luciferase reporter, at 5.5 µM, hits give high values, host cell line lacks STAT1;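 also: 0% = DMSO only wells and 100% = 100 µM nifuroxazide control wells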

Compound | inhibition
Cc1nc(-c2ccc(NC(=O)c3cccs3)cc2)cs1 | 78.1% (active)
O=C(C/C(=N\NC(=O)c1ccccc1Br)C(F)(F)F)c1cccs1 | -8.2% (inactive)
COc1ccc(/C=C/C2=CC(C)(C)NC(=S)N2)c(OC)c1 | 9.7% (inactive)
Cc1ccc(N/C=C/C(=O)c2ccccc2)cc1C | 52.2% (active)
O=C(NCc1ccccc1Cl)C1CCN(S(=O)(=O)N2CCOCC2)CC1 | 2.3% (inactive)
COC(=O)Cn1cc(/C=C/[N+](=O)[O-])c2ccccc21 | -0.7% (inactive)
Cc1cc(NC(=O)CN2C(=O)NC(C)(CCc3ccccc3)C2=O)no1 (stereo not given) | -5.6% (inactive)
Cc1ccc(NC(=O)Cn2nc(C)c3ccccc3c2=O)c(C)c1 | 9.7% (inactive)
COc1cccc(/C=C/C(=O)Nc2ccc3c(c2)OCCO3)c1 | 30.9% (inactive)
O=C(CSc1nc2[nH]ncc2c(=O)n1-c1ccccc1)N1CCCc2ccccc21 | -21.2% (inactive)
O=C(Oc1ccc(-c2nc(-c3ccccn3)no2)cc1)c1ccccc1 | 76.7% (active)
Cc1cc(C(=O)NNC(=O)c2cccc(S(=O)(=O)N3CCOCC3)c2)c2ccccc2n1 | 10% (inactive)
Brc1ccc2nc(N3CCCC3)sc2c1 | 30.3% (inactive)
Cn1c(CNC(=O)C(C)(C)C)nc2ccccc21 | 15.4% (inactive)
CO/N=C/CC(=O)c1ccc(OC)cc1 | 6.2% (inactive)
O=C1CCCN1CCCNc1ncnc2c1[nH]c1ccccc12 | -56.6% (inactive)
COC(=O)CSc1ncnc2c1cnn2-c1ccc(C)cc1C | 23.1% (inactive)
CCCC(c1nnnn1C(C)(C)C)N1CCN(Cc2ccccc2)CC1 (stereo not given) | -0.6% (inactive)
Cc1cc(C)c2nc(NC(=O)c3ccc4c(c3)OCO4)sc2c1 | 6.8% (inactive)
CCCc1cc(=O)[nH]c(SCC(=O)c2cc(C)n(CCC)c2C)n1 | 10.6% (inactive)
O=C(O)CCC(=O)Nc1nc2ccc([N+](=O)[O-])cc2s1 | 13.9% (inactive)
O=C(c1cn(-c2ccccc2)nc1-c1cc2ccccc2oc1=O)N1CCOCC1 | 11.6% (inactive)
CCC(=O)NC(=Nc1nc2ccccc2s1)NC(=O)CC | 12.8% (inactive)
O=c1cc(O)c(-c2cccc(C(F)(F)F)c2)c(Cl)[nH]1 | 5.9% (inactive)
COc1cccc(CNC(=O)CCC2CCCN(Cc3ccc(OC(F)F)cc3)C2)c1 (stereo not given) | 13.3% (inactive)
c1ccc2c(CSCc3nc4ccccc4[nH]3)cccc2c1 | 4.1% (inactive)
CCOc1ccc(N2C(=O)Nc3ccccc3C2(O)C(=O)NCc2ccco2)cc1 (stereo not given) | 4.6% (inactive)

Compound | inhibition
S=c1[nH]nc(/C=C/c2ccccc2)o1 | -4.3% (inactive)
O=c1c2ccccc2nc2n1C(CSCc1ccccc1)CS2 (stereo not given) | 18.7% (inactive)
COc1cccc(C(=O)Nc2ccc(NC(=O)c3ccco3)cn2)c1 | 12.2% (inactive)
CC(=O)NC(Cc1ccc(F)c(F)c1)C(=O)NC1CCN(c2nnnn2-c2ccccc2)CC1 (stereo not given) | 10.3% (inactive)
Cc1cc(C)nc(SC2CCCCC2NS(=O)(=O)c2ccc(Cl)cc2)n1 (stereo not given) | -5.1% (inactive)
CCCOC1CCCN(Cc2cn(C)nc2-c2ccccc2F)C1 (stereo not given) | 3.9% (inactive)
C/C(=N\NC(=O)CSc1nc2ccccc2c(=O)n1-c1ccccc1C)c1cccs1 | -9.1% (inactive)
Cc1nc2ccccc2cc1O | -75.4% (inactive)
Cc1cc[n+](-c2[nH]c(=O)sc2/C=N/NC(=O)c2ccccc2[O-])cc1C | 6.7% (inactive)
O=c1[nH]oc(O)c1-c1ncc(C(F)(F)F)cc1Cl | -6.5% (inactive)
CCOc1cccc(/C=C/c2ccc3ccccc3n2)c1OC(C)=O | 58.6% (active)
COc1ccc(-c2cn3cccnc3n2)cc1 | 10.6% (inactive)
CCCN(CC(=O)Nc1ccccc1C)C(=O)c1cc(=O)[nH]c2ccccc12 | 3.5% (inactive)
COc1ccc(-c2noc(-c3ccc(C)cc3)n2)cc1 | 11.2% (inactive)
Cc1nc2ccccc2cc1OCc1ccc(F)cc1 | 73% (active)
CCCOC(=O)c1[nH]c2c(c1C)C(=O)CC(c1cc(OC)c(OC)c(OC)c1)C2 (stereo not given) | 47.1% (active)
FC(F)(F)c1cccc(Nc2ncnc3ccccc23)c1 | 16.5% (inactive)
C(=N\Nc1ccc2ccccc2n1)/c1ccc2c(c1)OCO2 | 91.2% (active)
O=C(Nc1cccnc1)c1cccc(S(=O)(=O)N2CCCC2)c1 | 6.6% (inactive)
CCOc1ccc(Br)cc1CSC(=N)N | 34.7% (inactive)
CN(c1nc2ccccc2n2c(-c3ccco3)nnc12)S(=O)(=O)c1ccccc1 | 4.1% (inactive)
C=CCn1nc(-c2ccccc2)c2c(C)onc2c1=O | 1.6% (inactive)
CCN(CC)S(=O)(=O)c1ccc2nc(COC(=O)c3n[nH]c4ccccc34)[nH]c2c1 | 19.1% (inactive)
Cn1nnnc1SCC(=O)Nc1nc2ccccc2s1 | -2.9% (inactive)
COC(=O)c1c(NC(=O)CCCC(=O)O)sc2c1CCCCC2 | 22.2% (inactive)
CCc1ccc2oc(-c3ccc(N)cc3)nc2c1 | 79.6% (active)
CCOC(=O)c1[nH]c2c(c1C)C(=O)CC(c1ccc(N(C)C)cc1)C2 (stereo not given) | -3.7% (inactive)

Compound | inhibition
N#Cc1nc(COc2ccc(-c3ccccc3)cc2)oc1NCc1cccnc1 | 45.2% (active)
COCCCNC(=O)/C=C/c1ccc(OCc2c(F)cccc2Cl)cc1 | 20% (inactive)
CCc1cc2c(SCC(=O)Nc3ncc(Cl)c(C)c3Cl)ncnc2s1 | -5.3% (inactive)
CSC(=S)N/N=C/c1c[nH]c2ccccc12 | -10.1% (inactive)
Cc1cccc(C)c1Nc1nnc(SCC(=O)Nc2sccc2C#N)s1 | 6.5% (inactive)
NC(=O)Cc1nc2scc(-c3ccc(Cl)cc3)c2c(=O)[nH]1 | 16% (inactive)
COC(=O)COc1ccc(S(=O)(=O)Nc2ccc(NC(C)=O)cc2)cc1 | -2% (inactive)
CCSc1nnc(NC(=O)Cc2ccccc2OC)s1 | 1.7% (inactive)
S=c1nc(C23CC4CC(CC(C4)C2)C3)nc2sccn12 | 10% (inactive)
c1ccc(C2CNCc3c2ccc2ccccc32)cc1 (stereo not given) | 3.3% (inactive)
COC(=O)c1sc(NC(=O)c2csc3c2CCCC3)nc1C | -15.5% (inactive)
Cc1ccc(NC(=O)CN(C)CC(=O)Nc2cccc(F)c2)cc1[N+](=O)[O-] | 46.8% (active)
COCCC(=O)Nc1ccc2c(c1)CN(C(=O)CCOC)CC2 | -5.3% (inactive)
COc1ccc(-c2csc(NC(=O)CCCc3cccs3)n2)cc1 | 23.2% (inactive)
Cn1cnnc1Sc1ccc(CN2CCN(C3CCCC3)C(CCO)C2)o1 (stereo not given) | -6.5% (inactive)
CC(C)(C)C1CCC(OC(=O)CCC(=O)Nc2ccccc2)CC1 (stereo not given) | 5.2% (inactive)
O=c1c2c(nc3n1CCCCC3)sc1c(O)cccc12 | 64.8% (active)
O=C(Nc1ccc(NC(=O)c2cccs2)cn1)c1ccco1 | 48.3% (active)
O=C(CSc1nc2ccccc2c(=O)n1CCCO)N1CCc2ccccc21 | 12.6% (inactive)
CCCCCCCCn1c2c(c(=N)c3c1CCC3)CCCC2 | 76.2% (active)
CC(=O)Nc1cccc(C(=O)Nc2nc(C)cs2)c1 | 10.2% (inactive)
COc1ccc(C(=O)Nc2ccc(-n3nncc3C(C)(C)C)cc2)cc1 | -0.3% (inactive)
CCc1ccc(-n2c(SCc3cc(=O)n4cc(Br)ccc4n3)nc3[nH]ncc3c2=O)cc1 | 9.7% (inactive)
COc1ccc(-n2ncc3c(N4CCc5ccccc54)ncnc32)cc1 | 2.3% (inactive)
COc1cc(/C=N/NC(=O)c2ccccc2)ccc1OS(=O)(=O)c1ccccc1 | 1.7% (inactive)
COc1cc(C(=O)NCc2ccc(-n3cccc3)cc2)cc(OC)c1OC | 6.8% (inactive)
O=C(Nc1cccc(S(=O)(=O)Nc2ccc(Cl)cc2)c1)c1ccc2c(c1)OCCO2 | 44.7% (active)

Compound | inhibition
CC(=O)Nc1ccc(C(=O)CSc2nnc(Cc3ccccc3)o2)cc1 | 0.2% (inactive)
COc1ccc(N=Cc2c(O)[nH]c3ccccc23)cc1OC | 40.4% (inactive)
Cc1ccc2nc(-c3ccc(NC(=O)CN(C)S(=O)(=O)c4ccccc4)cc3)sc2c1 | 49.8% (active)
Cc1ccc2nc(-c3ccncc3)cc(C(=O)Nc3ccc4c(c3)OCCO4)c2c1 | 26.4% (inactive)
CC(=O)c1sc(NC(=O)c2ccc(C)cc2)nc1C | 33.2% (inactive)
O=C(O)c1ccc(N/N=C/c2ccc3ncccc3c2)cc1 | 69.5% (active)
Cc1ccccc1-n1nc(SCC(=O)O)sc1=S | 3.4% (inactive)
Cc1ccc(Cl)cc1NC(=O)C1CCN(S(C)(=O)=O)CC1 | -0.1% (inactive)
CC(C)C(=O)Nc1ccc2c3c(cccc13)CC2 | 1.8% (inactive)
CCOC(=O)C(=Cc1ccccc1OC)C(=O)OCC | 9.9% (inactive)
CC(C)OCCCNc1ncnc2c1[nH]c1ccc(F)cc12 | 80.4% (active)
O=C(Nc1ccc(Cl)cn1)c1ccc2c(c1)OCCO2 | 70.2% (active)
CCCN(CC(=O)Nc1ccc(C(N)=O)cc1)CC(=O)Nc1ccccc1C | 3.9% (inactive)
Cc1ccc(O)c(-c2cc(C(=O)NCc3ccccc3)[nH]n2)c1 | -0.7% (inactive)
O=C(O)c1ccc(N/N=C/c2cn(-c3ccccc3)nc2-c2cccs2)cc1 | 1% (inactive)
c1ccc(Nc2nc(-c3ccncc3)cs2)nc1 | 9.9% (inactive)
c1ccc(-c2noc(-c3cccs3)n2)nc1 | 43.8% (active)
Cc1ccc(CN(C)CC(=O)Nc2cccc([N+](=O)[O-])c2)o1 | 5.5% (inactive)
CCOCCCNCc1ccc(OCc2ccc(F)cc2)c(OC)c1 | 5.2% (inactive)
CCOc1cc(/C=C(/C#N)c2ccc(Cl)cc2)cc(Cl)c1OCC(=O)O | 63.3% (active)
CCOc1ccc(OCc2cccc(C(=O)N(CC)CC)c2)cc1 | 70.7% (active)
CCCCC(O)(CCCC)C(=O)NN(C(=O)CCl)c1ccccc1 | 2.7% (inactive)
O=C(Nc1nc(-c2ccc3c(c2)OCO3)cs1)c1ccncc1 | 64.6% (active)
Cc1cc(C)cc(OCC(=O)Nc2ccc(S(=O)(=O)Nc3ccccn3)cc2)c1 | -0.1% (inactive)
